Experimental findings from PubChem BioAssay (NCI) are described below.

The nature of experiment [1]: NCI Yeast Anticancer Drug Screen. Data for the rad50 strain (AID 155).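 Also: 0% = growth of vehicle-only cultures of the same strain.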 The settings on record: S. cerevisiae rad50 strain growth inhibition; at 50.0 µM; hits give high values. In a few lines:
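Readout: growth inhibition relative to vehicle-treated cultures. Compound exposure was carried out in a genetically defined yeast strain deficient in DNA damage repair.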

A short description of experiment [2]: NCI Yeast Anticancer Drug Screen. Data for the mec2-1 strain (AID 157). The note with it: S. cerevisiae mec2-1 strain, at 50.0 µM, hits give high values. An outline of the steps: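 Cells of the genetically defined mec2-1 yeast strain are incubated with test compound. Inhibition of growth is calculated against vehicle-treated controls.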
Experiment [3] is described as follows: NCI Yeast Anticancer Drug Screen. Data for the sgs1 mgt1 strain (AID 161).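 Also: 0% = growth of cultures given vehicle only.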 The note with it: S. cerevisiae sgs1 mgt1 strain, at 50.0 µM, hits give high values. In a few lines: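 Read-out: growth inhibition vs vehicle controls. Cells: mutant yeast strain deficient in DNA damage repair.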
A short description of experiment [4]: NCI Yeast Anticancer Drug Screen. Data for the cln2 rad14 strain (AID 165).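 Also: 0% = growth equal to vehicle treated cultures.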 The settings on record: S. cerevisiae cln2 rad14 strain, at 50.0 µM, hits give high values. In a few lines: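 The screen exposed genetically defined yeast (cln2 rad14) to test compounds and scored growth inhibition relative to vehicle-treated controls.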
A short description of experiment [5]: NCI Yeast Anticancer Drug Screen. Data for the bub3 strain (AID 167). The note with it: S. cerevisiae bub3 mutant strain, at 50.0 µM, hits give high values. An outline of the steps: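 Readout: yeast growth inhibition, expressed relative to vehicle-only wells. The test organism is a mutant strain from a panel with lesions in DNA repair or checkpoint genes.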
Experiment [6] in a line: NCI Yeast Anticancer Drug Screen. Data for the mlh1 rad18 strain (AID 175). The settings on record: S. cerevisiae mlh1 rad18 strain growth inhibition; at 50.0 µM; hits give high values. In a few lines: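 Compound-treated yeast growth, normalised to vehicle controls. Strain bears defined DNA repair mutations.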

The panel holds about 79,000 compounds, 15% with a hit somewhere; the sample as a whole holds those more often. A number with no mark means an inactive call. Calls of active or inactive are those of the source. Rule as the data show it: active = growth inhibition above about 70%; inactive = the rest. Where a SMILES comes first, the peptide text is derived from it. The star is where a group is joined. Cbz = O=C(OCc1ccccc1)*

As to `O=C1CSC(=S)N1Nc1ccccc1`, the growth inhibition in experiment [1] was 2.45%; in experiment [2] it was -22.2%; in experiment [3], 22.2%; in experiment [4], 3.15%; in experiment [5], -15.8%; in experiment [6] it was -10.1%.
As to `CS(=O)(=O)C(c1nc2n(c1O)/C(=N/C(=O)Nc1ccc(Cl)cc1)N=N2)c1nc2n(c1O)/C(=N/C(=O)Nc1ccc(Cl)cc1)N=N2`, the growth inhibition is -14.9% in experiment [1]; 4.5% in experiment [2]; -8.5% in experiment [3]; -16.3% in experiment [4]; 1.3% in experiment [5]; -1.15% in experiment [6].
Consider `CC(NC(=O)C(NC(=O)OCc1ccccc1)C(C)C)C(=O)NCC(=O)O` (stereo not drawn) (Cbz-Val-Ala-Gly-OH; configuration not given here), for which the growth inhibition in experiment [1] was -0.05%; in experiment [2] it was -23.2%; in experiment [3] it was -9.9%; in experiment [4], 19.8%; in experiment [5], 7.1%; in experiment [6], -4.45%.
For the compound `O=c1c(-c2ccc(O)cc2)coc2cc(O)cc(O)c12`, the growth inhibition is 8.85% in experiment [1]; -6.15% in experiment [2]; 18.1% in experiment [3]; 3.65% in experiment [4]; 11.4% in experiment [5]; 5% in experiment [6].
In the case of `Cn1c(=O)c2c(ncn2Cc2ccccc2)n(C)c1=O`, the growth inhibition was -1.65% in experiment [1]; -13.2% in experiment [2]; 3.95% in experiment [3]; -10.7% in experiment [4]; 45.1% in experiment [5]; 4% in experiment [6].
`C=CC[N+](C)(CC=C)CC[N+](C)(CC=C)CC=C`: the growth inhibition in experiment [1] is -15%; in experiment [2], 1.35%; in experiment [3] it was -14.9%; in experiment [4], -43.5%; in experiment [5], 1.6%; in experiment [6], -18.4%.
Regarding `CC1OC(C)(Cc2ccccc2)OC1C` (stereo not given), the growth inhibition in experiment [1] was 3.95%; in experiment [2] it was -13.9%; in experiment [3], -9.2%; in experiment [4], -59%; in experiment [5], -7.1%; in experiment [6] it was -8.95%.
Consider `O=C(Nc1ccc(Br)cc1)Oc1ccc(Cl)cc1C(=O)c1ccccc1`, for which the growth inhibition is 38% in experiment [1]; 8.5% in experiment [2]; 19.1% in experiment [3]; 29.5% in experiment [4]; 41.8% in experiment [5]; 20.5% in experiment [6].
As for `FC(F)(F)c1cccc(NC(=S)N2CCOCC2)c1`, the growth inhibition in experiment [1] was 0.35%; in experiment [2] it was -2%; in experiment [3] it was 1.05%; in experiment [4], -4.2%; in experiment [5] it was 0.3%; in experiment [6], -11.7%.
Take `CCN(CC)/C(C=[N+]=[N-])=N\C(N)=N\S(=O)(=O)c1ccc(OC)cc1`: the growth inhibition was -37.2% in experiment [1]; -13.9% in experiment [2]; -13.8% in experiment [3]; -28% in experiment [4]; 4.05% in experiment [5]; 13.4% in experiment [6].
`CN(C)CCCOc1ccc(/C=C2/CCC/C(=C/c3ccc(OCCCN(C)C)cc3)C2=O)cc1`: the growth inhibition in experiment [1] is 22.6%; in experiment [2] it was 14.8%; in experiment [3] it was 19.8%; in experiment [4] it was 26.1%; in experiment [5], 18.7%; in experiment [6] it was 3.35%.
Take `C[C@@]12CCC(=O)c3coc(c31)C(=O)c1cc3c(cc12)C(=O)C=CC3=O`: the growth inhibition in experiment [1] is 92% (active); in experiment [2], 93.2% (active); in experiment [3], 93.2% (active); in experiment [4], 91.4% (active); in experiment [5], 92.2% (active); in experiment [6], 91.9% (active).
On to `Nc1ccc(S(=O)(=O)CCO)cc1`, for which the growth inhibition in experiment [1] is 1.1%; in experiment [2] it was -7.5%; in experiment [3] it was 4.65%; in experiment [4], 4.45%; in experiment [5] it was -5.6%; in experiment [6], 3.6%.
For `CN(N=O)C(=O)NCc1ccc(Cl)cc1`, the growth inhibition in experiment [1] is -0.1%; in experiment [2], 15.8%; in experiment [3] it was 17.6%; in experiment [4] it was 12.4%; in experiment [5], 8.05%; in experiment [6], 1.15%.
Regarding `CN(CCC1(C)C(=O)CCc2ccccc21)Cc1ccccc1` (stereo not given), the growth inhibition in experiment [1] was 12.9%; in experiment [2], 21.8%; in experiment [3], 22.8%; in experiment [4] it was 30.9%; in experiment [5] it was 14.1%; in experiment [6] it was 17.1%.
As to `CCNC(CC1CCCCC1)C(=O)O` (stereo not given), the growth inhibition was -6.15% in experiment [1]; 7.5% in experiment [2]; -1.8% in experiment [3]; 14.2% in experiment [4]; 13.2% in experiment [5]; 6.35% in experiment [6].
Turning to `CCCCCCCCCCCCS(=O)(=O)N/N=C(\c1ccccc1Cl)N1CCOCC1`, the growth inhibition in experiment [1] was 48.2%; in experiment [2] it was 33.5%; in experiment [3], 45.9%; in experiment [4], 48.2%; in experiment [5] it was 55.8%; in experiment [6] it was 51.2%.
In the case of `CC(=O)Nc1cc(Cl)ccc1C`, the growth inhibition is 39.7% in experiment [1]; 29.9% in experiment [2]; 26.3% in experiment [3]; 16.1% in experiment [4]; 5.95% in experiment [5]; 24.1% in experiment [6].
`C[N+]1(CC(O)c2ccccc2)CCCC1` (stereo not given): the growth inhibition in experiment [1] was 3.55%; in experiment [2] it was 13.3%; in experiment [3], -0.25%; in experiment [4], 32.6%; in experiment [5], 6.3%; in experiment [6], -10.8%.
Take `CCc1ccccc1NC(=O)Nc1cc(C)ccn1`: the growth inhibition in experiment [1] was 25.6%; in experiment [2], 12.9%; in experiment [3], 21.8%; in experiment [4], 21.3%; in experiment [5] it was 32%; in experiment [6] it was 27.9%.
